# Experimental data as given in PubChem BioAssay (NCATS).
# Inconclusive results are not listed. Where a call stands in place of a potency, no number is given. A number with no mark means an inactive call. Activity calls are given as the source filed them. The call rests on the fitted dose curve.
# Target: Cytochrome P450 1A2 (Homo sapiens) (UniProt P05177)
# Assay: p450-cyp1a2 (AID 410)
# Settings: recombinant CYP1A2, luciferin-ME demethylation, luminescence; series mostly up to 57 µM
# Procedure: The P450 gene superfamily is involved in metabolism and the clearance of xenobiotics. This assay used human CYP1A2 to measure the demethylation of luciferin 6' methyl ether (Luciferin-ME; Promega-Glo) to luciferin. The luciferin is then measured by luminescence after the addition of a luciferase detection regeant. Luciferin-ME concentration in the assay was equal to its Km for CYP1A2.
# NCGC Assay Protocol Summary:
# Two uL of enzyme and substrate mix (final concentrations: 20nM CYP1A2, 100uM Luciferin-ME, 100mM KPO4) were dispensed into a white, solid bottom 1536-well microtiter plate. 23nL of compound was transferred by a pin tool. The plate was incubated at room temperature for 10 min. Two uL of an NADPH regeneration solution (Promega supplied reagent) was dispensed and the reaction was allowed to continue for 60 min at room temperature. Then the reaction was stopped by reconstituted detection reagent. After another 20 min of incubation the plate was read on the ViewLux (Perkin Elmer) at 60 sec exposure and 2x2 binning. This protocol was carried out with Promega-Glo reagents and further information can be found at http://www.promega.com/tbs/tb325/tb325.pdf. Data were normalized to the to AC100 inhibition (57 uM furafylline).
# Potency means the concentration at half of the fitted maximal effect.
# Cytochrome P450 1A2 (Homo sapiens), sequence (P05177 whole entry, looked up): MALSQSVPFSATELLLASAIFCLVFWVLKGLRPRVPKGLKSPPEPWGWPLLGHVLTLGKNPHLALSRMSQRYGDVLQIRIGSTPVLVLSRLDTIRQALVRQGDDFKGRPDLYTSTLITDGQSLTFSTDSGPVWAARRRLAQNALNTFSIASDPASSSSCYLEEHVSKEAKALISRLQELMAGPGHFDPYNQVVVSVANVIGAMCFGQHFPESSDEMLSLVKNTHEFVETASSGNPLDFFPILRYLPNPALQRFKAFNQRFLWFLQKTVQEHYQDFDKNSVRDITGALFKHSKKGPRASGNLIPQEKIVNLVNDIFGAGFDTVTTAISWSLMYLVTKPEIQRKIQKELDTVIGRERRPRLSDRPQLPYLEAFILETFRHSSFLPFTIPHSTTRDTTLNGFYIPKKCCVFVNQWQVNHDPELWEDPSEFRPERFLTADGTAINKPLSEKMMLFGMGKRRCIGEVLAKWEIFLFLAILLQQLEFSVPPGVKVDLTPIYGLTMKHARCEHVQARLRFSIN
Structure (SMILES),Potency,"activity change, negative = inhibition"
O=P(c1ccccc1)(c1ccccc1)N1CC2(CC2)CC(O)(c2ccccc2)C1 (stereo not given),inactive,
C[C@]1(C(=O)O)[C@@H]2CC[C@@H](O2)[C@@]1(C)C(=O)O,inactive,
O=C(O)[C@H]1C[C@@H]1[C@H](NP(=O)(c1ccccc1)c1ccccc1)c1ccccc1,inactive,
COc1cc2c(cc1O)-c1c(O)c(OC)cc3c1[C@H](C2)N(C)CC3,3.16 µM (active),
COC(=O)[C@@]1(Cc2ccc(F)cc2)[C@H]2c3cc(C(=O)N(C)C)[nH]c3C[C@H]2CN1C(=O)c1ccccc1,20 µM (active),
CCCc1cc2c(n1Cc1cccc(Cl)c1)C(C)C1CN(C(=O)c3ccccc3)C(C)(C(=O)OC)C21 (stereo not given),31.6 µM (active),
CCCc1cc2c(n1Cc1ccc(C)cc1)C(C)C1CN(C(=O)c3ccccc3)C(C)(C(=O)OC)C21 (stereo not given),7.94 µM (active),
CC(C)[C@@]1(NC(=O)[C@@H]2C[C@H]3c4cccc5[nH]cc(c45)C[C@@H]3N(C)C2)O[C@@]2(O)[C@H]3CCCN3C(=O)[C@@H](Cc3ccccc3)N2C1=O,inactive,
CC(C)[C@H]1C(=O)N2CCC[C@@H]2[C@]2(O)O[C@@](NC(=O)[C@H]3C=C4c5cccc6[nH]cc(c56)C[C@H]4N(C)C3)(C(C)C)C(=O)N12,31.6 µM (active),
C=C[C@@H]1CN2CC[C@H]1C[C@H]2[C@@H](O)c1ccnc2ccccc12,inactive,
C[N+]1(C)[C@@H]2CC(OC(=O)[C@@H](CO)c3ccccc3)C[C@@H]1[C@H]1O[C@H]12 (stereo not given in full),,-22.8% [at 11.4 µM]
O=c1cccc2n1C[C@H]1C[C@@H]2CN(CCO)C1,15.8 µM (active),
CC[C@@H]1CN2CC[C@@H]1C[C@H]2[C@@H](O)c1ccnc2ccc(OC)cc12,inactive,
COC(=O)C1(C)C=C2C(=C(C)C(=O)C2C)CN1 (stereo not given),31.6 µM (active),
c1cc2c(cc1[C@H]1OC[C@H]3[C@@H]1CO[C@H]3c1ccc3c(c1)OCO3)OCO2,2 µM (active),
CN[C@H]1[C@H]2[C@H]3CCN2C[C@@H]1O3,inactive,
CCN1C[C@@]2(C)CC[C@H](O)[C@@]34[C@@H]5C[C@H]6[C@H](O)[C@@H]5[C@](O)(C[C@@H]6OC)[C@H](C[C@@H]23)[C@H]14,inactive,
C[C@@H]1O[C@@H](O[C@H]2C[C@@H](O)[C@]3(CO)[C@@H]4[C@@H](O)C[C@]5(C)[C@H]([C@@H]6COC(=O)C6)CC[C@@]5(O)[C@H]4CC[C@@]3(O)C2)[C@H](O)[C@H](O)[C@@H]1O,inactive,
CCN1C[C@]2(C)CC[C@@H](O)[C@]34[C@@H]5CC6[C@@H](OC)C[C@@](O)([C@H]5[C@@H]6O)[C@@H](C[C@@H]23)[C@H]14,inactive,
CN1C[C@H](CO)C=C2c3cccc4[nH]cc(c34)C[C@H]21,1 µM (active),

Structure (SMILES),Potency,"activity change, negative = inhibition"
COc1ccc2c(c1O)-c1c(OC)c(OC)cc3c1[C@@H](C2)N(C)CC3,15.8 µM (active),
C=C1C/C(=C\C)C(=O)O[C@@H]2CCN3CC=C(COC(=O)[C@]1(C)O)[C@H]23,inactive,
CCCC[C@@H]1C[C@H]1C(NP(=O)(c1ccccc1)c1ccccc1)c1ccc(Cl)cc1 (stereo not given in full),inactive,
C[C@H]1CCCC=CC2C[C@H](O)C[C@@H]2[C@H](O)/C=C\C(=O)O1 (stereo not given in full),15.8 µM (active),
CCCCCC[C@H]1C(=O)O[C@@H](C)[C@H](NC(=O)c2cccc(NC=O)c2O)C(=O)O[C@@H](C)[C@@H]1OC(=O)CC(C)C,inactive,
C[C@H](N)c1cccc(Cl)c1Cl,1.26 µM (active),
C=C(CC1(C(C)NP(=O)(c2ccccc2)c2ccccc2)CC1)c1ccccc1 (stereo not given),15.8 µM (active),
C[C@@H]1CCC/C=C\[C@H]2C[C@H](O)C[C@@H]2[C@H](O)/C=C\C(=O)O1,inactive,
CC(C)C[C@H]1C(=O)N2CCC[C@@H]2[C@]2(O)O[C@](NC(=O)[C@H]3C=C4c5cccc6[nH]cc(c56)C[C@H]4N(C)C3)(C(C)C)C(=O)N12,31.6 µM (active),
CCCN1CCC[C@H](c2cccc(C#N)c2)C1,inactive,
CC[C@H](CO)NC(=O)[C@@H]1C=C2c3cccc4c3c(cn4C)C[C@@H]2N(C)C1,inactive,
C=C(C)[C@@H]1CN[C@H](C(=O)O)[C@H]1CC(=O)O,inactive,
COc1ccc2[nH]c3c(c2c1)CCN=C3C,1.58 µM (active),
CC(C)(C)[C@@]1(O)C[C@@H]2OC(=O)C[C@@]23C(=O)O[C@H]2OC(=O)[C@@H](O)[C@]231,inactive,
c1cc2cc(c1)C[n+]1ccc(c3ccccc31)NCc1ccc(cc1)CNc1cc[n+](c3ccccc13)C2,inactive,
C=C[C@@H]1CN2CC[C@@H]1C[C@H]2[C@H](O)c1ccnc2ccccc12,inactive,
CCN(CC)C(=O)N[C@H]1C[C@H]2c3cccc4[nH]cc(c34)C[C@@H]2N(C)C1,inactive,
C=CCN1C[C@@H](C)N([C@H](c2ccc(C(=O)N(CC)CC)cc2)c2cccc(OC)c2)C[C@H]1C,inactive,
CCCCCCCCCCCCCC(=O)O[C@H]1[C@@H](C)[C@@]2(O)[C@@H](C=C(CO)C[C@]3(O)C(=O)C(C)=C[C@@H]23)C2C(C)(C)[C@]21OC(C)=O (stereo not given in full),inactive,
CC1=C2[C@@H]3OC(=O)[C@H](C)[C@H]3CC[C@@]2(C)C=CC1=O,31.6 µM (active),
